HT1080 IDH1KD tx: HT-1080 IDH1 knockdown cell toxicity (counter line); HT-1080 IDH1 knockdown viability, ATP luminescence, 48 h; actives 2% (n = 360,000); Potency, µM (doses to about 46.1 µM), usual class: cytotoxic
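Using the IDH1-knockdown HT-1080 line run in the same batch and compound series as the NT line, viability after 48 h at 37 °C was determined by CellTiter-Glo luminescence and expressed as % activity.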
TGFb SMAD3 inh: blocks TGF-b signaling | HepG2 CAGA-GFP TGF-b/SMAD3 reporter, GFP fluorescence, 18 h; TGF-beta stimulated, 500 pg/mL final | Potency, µM (top dose mostly 46.1 µM), most hits filed as inhibitors | actives 1.2% (n = 410,000); further: nearly all actives have a fitted effect of over 65% in size
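TGF-beta reporter screen: HEPG2 CAGA-GFP, 1% FBS, 500 pg/mL TGF-beta final, 18 h; per-cell GFP summed per well; curves fitted and categorized by class.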
Giardia kill: Giardia lamblia killing; activity change, % at 7.66 µM, hits read low; actives 0.15% (n = 340,000); Giardia lamblia trophozoite viability; in the data active means activity change below about -80%; inconclusive means between about -30% and that limit;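 further: parasites exposed to compound for two days anaerobically before the ATP read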
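Viability, read as ATP luminescence: trophozoites at 100 cells/well, compound added, 48 hrs anaerobic at 37 deg C, then 15-30 min room-temperature development before reading.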
IL-1B inflam inh: blocks inflammasome-driven IL-1 beta release; actives 4.7% (n = 360,000); THP-1 LPS/ATP IL-1B secretion, AlphaLISA, 16 h; stronger effect = lower value; AID 743279; activity change, % at 57.5 µM; in the data active means activity change below about -50%; inconclusive means mostly about -30% to -49%
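THP-1 cells pretreated 1 hr with compounds (up to 57.5 uM final), then stimulated with LPS (250 ng/mL final) plus ATP (1.25 mM final); secreted IL-1B measured by AlphaLISA after 16 hr, decreased signal indicating inhibition.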
HepG2 viability: HepG2 cytotoxicity, counter-screen for TGF-b inhibitors. HepG2 CAGA-GFP viability, ATP luminescence, 18 h. Potency, µM (series often up to 46.1 µM), hits mostly cytotoxic. actives 0.76% (n = 410,000)
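CellTiter-Glo luminescence gave cytotoxicity after 18 hours at 37 degrees C. The cells were HepG2 CAGA-GFP in 1% FBS DMEM, stimulated with 500 pg/mL TGF-beta after compound addition. %Activity was normalised to no-cell wells (complete cell-killing) and DMSO (no toxicity), and curves were fitted and classified.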
HT1080-NT tox: kills 2HG-producing HT-1080-NT fibrosarcoma cells | HT-1080-NT fibrosarcoma viability, CellTiter-Glo ATP luminescence, 48 h | Potency, µM (highest dose often 46.1 µM), most hits filed as cytotoxic | actives 1.6% (n = 360,000);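 further: NT is the 2HG producing partner of a matched IDH1 knockdown line; nearly all actives have a fitted effect of over 55% in size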
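750 cells/well, RPMI + 5% FBS; 2 h settle, compound pin-transfer, 48 h at 37 degrees C. CellTiter-Glo 10 min RT, luminescence. Normalized to DMSO and media-only wells.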
Hits are given with their value; - = inactive; ? = inconclusive; . = no result shown. Hits are enriched below; roughly 6.5% of the tested compounds scored in any of these assays. Unless noted, the call rests on the fitted dose curve; in most records, active means well fitted curve in the direction sought with a large enough effect; inconclusive means small, poorly fitted or top-dose-only effect, or another doubt; inactive means no such curve, though single readings can be large; an effect the other way counts as inactive or inconclusive.

SMILES	HT1080 IDH1KD tx	TGFb SMAD3 inh	Giardia kill	IL-1B inflam inh	HepG2 viability	HT1080-NT tox
CCOC(=O)C1=C(COC(=O)COc2ccc(Br)cc2)NC(=O)NC1C (configuration not stated)	-	-	-	-	-	-
CCOc1ccc(CN2CCN(c3ncnc4scc(-c5ccccc5)c34)CC2)cc1	-	-	-	-	-	-
C=CCC[C@H](Cc1ccc(F)cc1)C(=O)O[C@H](CNC(=O)[C@@H](CC=C)CC(=O)N(CCO)Cc1ccccc1)c1ccccc1	?	?	-	-58	-	?
COc1ccc(-c2csc(NC(=O)C3CC(=O)N(Cc4ccco4)C3)n2)cc1 (configuration not stated)	-	-	-	-61	-	-
O=C(NCC(c1ccco1)N1CCc2ccccc2C1)c1ccc(Cl)c([N+](=O)[O-])c1 (configuration not stated)	-	?	-	-83	-	-
Cc1ccc(NC(=O)C(c2ccccc2)c2ccccc2)c(O)c1	-	15.8µM	-	-56.0	-	-
Cc1cc(C)c(CSc2nnnn2-c2ccc(C(=O)O)cc2)c(C)c1	-	-	-	-	-	-
COc1ccc(/C=C2\CCc3ccccc3C2=O)cc1Cn1nc(C)cc1C	?	?	-	-51	-	?
Cc1nc(Oc2ccc(F)cc2Cl)c2oc3ccccc3c2n1	.	-	.	.	-	.
O=C(Nc1ccccc1)C1C2/C=C\CCCCC21 (configuration not stated)	-	-	-	-50	-	-
O=C(NCCCN1CCCCCC1)c1ccc2c(Cl)c3c(nc2c1)CCCC3	?	?	-	-71.4	-	-
Sc1oc(-c2ccccc2)cc1C=Nc1ccccc1	11µM	?	-	-	-	7.9µM
COc1ccc(/C=C/C(=O)c2cc(F)ccc2OC(=O)c2ccccc2C)cc1OC	3.26µM	?	-	-99.4	-	1.3µM
CNC(=S)NCc1ccc2[nH]c(C)cc2c1	-	-	-	-	-	-
COC(=O)c1c(NC(=O)c2c(-c3ccccc3Cl)noc2C)sc2c1CCC2	-	-	-	-	-	-
CC(=O)N1CN(Cc2ccccn2)Cc2c1sc1c2CCCC1	-	?	-	-	-	-
CCCCCOC(=O)C1=C(C)NC(=O)NC1c1ccc2c(c1)OCO2 (configuration not stated)	-	-	-	-54.3	-	-
O=C(Nc1ccc(N2CCN(C(=O)c3ccc(Cl)cc3)CC2)cc1)c1cccs1	-	-	-	-	-	-
c1ccc(N/N=C2\CCCc3ccccc32)nc1	-	-	-	-	-	-
Cc1cccc(C)c1NC(=O)c1nc(S(=O)(=O)Cc2ccccc2)ncc1Cl	8.2µM	11µM	-	-101	-	16µM
Cc1cccc2cc(CN(CC3CCCO3)C(=O)NC3CCCCC3)c(=O)[nH]c12 (configuration not stated)	-	-	-	-	-	-
OC[C@@H]1CN(Cc2ccccc2)C[C@H](n2cnc3c(NCc4ccco4)ncnc32)O1	-	-	.	-	-	-
COc1ccc(-n2c(NCCN(C)C)nc3sc4c(c3c2=O)CCCCC4)cc1	-	-	-	-	-	-
COc1ccccc1C(=O)Nc1ccc2c(c1)CCCN2C(=O)c1ccccc1	15µM	-	-	-	13µM	18µM
CCCC(=O)NC1CCc2cc(OC)c(OC)c(OC)c2-c2ccc(OC)c(=O)cc21 (configuration not stated)	?	?	-	-	-	?
CCOC(=O)Cn1nnnc1CN(Cc1ccccc1)Cc1cc2cc(CC)ccc2[nH]c1=O	-	?	-	-91	-	-
CC(=O)Cn1nnc2sc(-c3ccccc3)cc2c1=O	-	-	-	-	-	-
COc1ccc(-c2c(C)sc(NC(=O)c3ccnn3C)c2C#N)cc1	20.6µM	-	-	-	-	13µM

Assay outcomes as filed in PubChem BioAssay.
